The values below come from PubChem BioAssay (Tox21).

Test [1] can be described thus: Caspase-3/7 induction in HepG2 cells by small molecules, qHTS cell viability counter screen (AID 1346981; active means well fitted curve in the direction sought with a large enough effect in the repeat runs; an effect the other way counts as inactive or inconclusive; further: nearly all actives have a fitted effect of over 30% in size). Put shortly: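 Wild-type HepG2 cells, 2,000/well, settled 5 hr at 37 C, 5% CO2 before compound addition. Viability read by CellTiter-Fluor fluorescence, reagent added after 16 hr compound exposure, then 1 hr at 37C, in the same wells as the caspase read.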
(Quantitative high-throughput screening tests each substance at several concentrations.)

The target in test [2] is Nuclear receptor subfamily 1 group I member 2 (Homo sapiens) (UniProt O75469). As to the kind of experiment: Human pregnane X receptor (PXR) small molecule agonists, qHTS assay (AID 1346982; active means well fitted curve in the direction sought with a large enough effect in the repeat runs; an effect the other way counts as inactive or inconclusive; further: nearly all actives have a fitted effect of over 35% in size). The gist of the method: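 PXR-Luc HepG2 reporter cells (CYP3A4-driven luciferase) in 5% charcoal-stripped FBS medium, plated 5 h before compound addition, then treated 24 h at 37C. Luciferase read by ONE-Glo luminescence after 30 min at room temperature.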
Sequence of Nuclear receptor subfamily 1 group I member 2 (Homo sapiens) (O75469 whole entry, looked up): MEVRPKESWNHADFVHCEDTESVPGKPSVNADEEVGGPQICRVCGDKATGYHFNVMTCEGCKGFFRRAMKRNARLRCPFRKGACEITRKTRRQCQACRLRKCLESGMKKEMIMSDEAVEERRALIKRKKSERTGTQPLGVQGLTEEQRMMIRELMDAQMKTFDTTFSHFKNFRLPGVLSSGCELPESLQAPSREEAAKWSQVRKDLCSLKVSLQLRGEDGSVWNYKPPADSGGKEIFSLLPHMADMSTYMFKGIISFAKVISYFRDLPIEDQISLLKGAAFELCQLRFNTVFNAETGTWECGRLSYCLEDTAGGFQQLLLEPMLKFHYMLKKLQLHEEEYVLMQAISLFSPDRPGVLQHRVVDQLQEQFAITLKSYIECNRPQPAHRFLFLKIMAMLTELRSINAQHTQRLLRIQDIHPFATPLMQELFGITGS

The target in test [3] is Acetylcholinesterase (Homo sapiens) (UniProt P22303). Description: Acetylcholinesterase (AChE) small molecule antagonists: colormetric cell-based qHTS assay (AID 1347395). Further: nearly all actives have a fitted effect of over 30% in size. The gist of the method: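 Neuroblastoma line SH-SY5Y supplied the enzyme; cells were preincubated with compound for 30 min at 37 C and 5% CO2. Acetylthiocholine with DTNB was then added for 90 min at 37 C, and thiocholine was measured by colour.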
Sequence of Acetylcholinesterase (Homo sapiens) (P22303 whole entry, looked up): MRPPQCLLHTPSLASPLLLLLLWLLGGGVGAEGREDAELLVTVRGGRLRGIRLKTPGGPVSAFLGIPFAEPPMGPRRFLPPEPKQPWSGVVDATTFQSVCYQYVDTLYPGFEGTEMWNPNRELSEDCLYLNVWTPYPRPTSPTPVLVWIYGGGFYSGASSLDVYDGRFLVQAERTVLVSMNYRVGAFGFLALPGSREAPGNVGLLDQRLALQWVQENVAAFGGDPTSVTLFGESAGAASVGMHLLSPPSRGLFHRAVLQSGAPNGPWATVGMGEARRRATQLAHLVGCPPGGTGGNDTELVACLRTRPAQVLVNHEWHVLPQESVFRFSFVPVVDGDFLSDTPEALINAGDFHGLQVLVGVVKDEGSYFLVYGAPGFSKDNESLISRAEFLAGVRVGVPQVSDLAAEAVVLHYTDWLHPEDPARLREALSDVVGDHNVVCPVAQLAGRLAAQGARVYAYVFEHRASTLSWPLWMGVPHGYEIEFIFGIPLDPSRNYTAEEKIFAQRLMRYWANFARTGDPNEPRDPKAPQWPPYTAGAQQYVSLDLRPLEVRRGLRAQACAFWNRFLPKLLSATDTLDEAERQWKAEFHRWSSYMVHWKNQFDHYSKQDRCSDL

Test [4] has the same target. Description: Acetylcholinesterase (AChE) small molecule antagonists: enzyme-based qHTS assay (AID 1347397). Further: nearly all actives have a fitted effect of over 55% in size. Particulars: Potency: AChE enzyme activity inhibition. The gist of the method:
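Recombinant human AChE, dispensed at 50 mU/mL, was preincubated with Tox21 10K compounds or DMSO vehicle for 30 min at room temperature. DTNB plus acetylthiocholine was then added, and thiocholine was measured colorimetrically after a further 10 min.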

For test [5] the target is unchanged. Description: Acetylcholinesterase (AChE) small molecule antagonists: fluorescence cell-based qHTS assay (AID 1347398). Further: nearly all actives have a fitted effect of over 50% in size. Particulars: Potency: AChE activity. Put shortly: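 Human SH-SY5Y cells were plated overnight at 37 C, exposed to compound for 30 min at 37 C, 5% CO2, then given acetylthiocholine plus Thiolite Green for 40 min at room temperature; thiocholine fluorescence (Ex/Em 490/520 nm) reports endogenous AChE activity.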

Test [6] has the same target. Description: Acetylcholinesterase (AChE) small molecule antagonists: enzyme-based qHTS assay with human liver microsomes (AID 1347399). Further: nearly all actives have a fitted effect of over 60% in size. To be noted: Potency: qHTS inhibition. Put shortly:
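Recombinant human AChE (50 mU/mL in the enzyme mix) and human liver microsomes (0.25 mg/mL final) were preincubated with compound and NADPH (0.25 mg/mL final) for 30 min at 37 C. Acetylthiocholine/DTNB was then added; thiocholine was read colorimetrically after 10 min at room temperature.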

The target of test [7] is Cytochrome P450 2D6 (Homo sapiens) (UniProt P10635). Description: Cytochrome P450 Family 2 Subfamily D Member 6 (CYP2D6) small molecule antagonists: luciferase reporter qHTS assay (AID 1671196; active means well fitted curve in the direction sought with a large enough effect in the repeat runs; an effect the other way counts as inactive or inconclusive; further: nearly all actives have a fitted effect of over 50% in size). The gist of the method: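 Cell-free P450-Glo system: CYP2D6 with proluciferin substrate was pre-incubated with compound for 10 min, then reacted with NADPH regeneration for 1 h at room temperature. Luciferin product was detected after 20 min, and data were reported as relative luminescence units.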
Sequence of Cytochrome P450 2D6 (Homo sapiens) (P10635 whole entry, looked up): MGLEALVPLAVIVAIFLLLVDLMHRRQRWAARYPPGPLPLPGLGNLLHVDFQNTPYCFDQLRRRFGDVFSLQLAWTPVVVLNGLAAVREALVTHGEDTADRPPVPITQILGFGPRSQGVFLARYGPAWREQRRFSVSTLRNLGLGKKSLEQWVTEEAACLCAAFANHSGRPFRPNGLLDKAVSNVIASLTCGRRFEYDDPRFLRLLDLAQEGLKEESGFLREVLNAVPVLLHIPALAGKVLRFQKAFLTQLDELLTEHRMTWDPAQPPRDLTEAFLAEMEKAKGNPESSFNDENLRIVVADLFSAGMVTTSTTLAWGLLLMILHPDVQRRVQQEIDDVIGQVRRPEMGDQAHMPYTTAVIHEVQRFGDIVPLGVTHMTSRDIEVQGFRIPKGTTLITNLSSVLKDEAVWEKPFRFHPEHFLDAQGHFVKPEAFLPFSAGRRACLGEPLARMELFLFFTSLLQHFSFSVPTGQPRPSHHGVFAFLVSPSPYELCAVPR
In general terms: A reporter such as luciferase makes a cellular process visible.

Where “and” joins values, the source holds several entries; their conditions need not be identical. Equal entries are not always repeated. Inconclusive results are not listed. Some structures have more than one record in an assay (separate samples or runs), and their calls can disagree. Calls of active or inactive are those of the source. Unless noted, the call rests on the fitted dose curve.
Potency means the concentration at half of the fitted maximal effect.

On to `Clc1cccc(Cl)c1Cl`, for which the Potency result in test [1], in test [2], in test [3], in test [4], in test [5] and in test [6] was “inactive” each time. Further, the Potency result in test [7] is “inactive”.
Take `O=[N+]([O-])c1ccc(Oc2ccc(Cl)cc2Cl)cc1`: the Potency result in test [1], in test [4], in test [5] and in test [6] was “inactive” in each case. Also, the Potency was 54.8 µM (active) and inactive in test [2]; 63.6 µM (active) and inactive in test [3]; 22.6 µM (active) in test [7].
As for `CC(Br)C(=O)O` (stereo unspecified), the Potency entry in test [1], in test [2], in test [3], in test [4], in test [5] and in test [6] was “inactive” each time. In addition, in test [7], the Potency entry is “inactive”.
As to `O=Cc1cccc(Oc2ccccc2)c1`, the Potency result in test [1], in test [2], in test [3], in test [4], in test [5] and in test [6] was “inactive” throughout. The Potency result in test [7] was “inactive”.
Consider `O=c1[nH]c(=O)[nH]c(=O)[nH]1`, for which the Potency result in test [1], in test [2], in test [3], in test [4], in test [5] and in test [6] was “inactive” throughout. For the same compound, the Potency in test [7] was 63.2 µM (active) and inactive.
Regarding `CC(C)OC(=O)Nc1ccccc1`, the Potency entry in test [1], in test [3], in test [4], in test [5], in test [6] and in test [7] was “inactive” throughout. For the same compound, the Potency in test [2] is 38.6 µM (active).
As to `CCNc1nc(NC(C)(C)C)nc(SC)n1`, the Potency entry in test [1], in test [3], in test [4], in test [5], in test [6] and in test [7] was “inactive” in each case. Besides, the Potency in test [2] is 30.2 µM (active) and 48.6 µM (active).
On to `COc1ccc2c3c1O[C@H]1[C@@H](O)C=C[C@H]4[C@@H](C2)N(C)CC[C@@]341`, for which the Potency entry in test [1], in test [2], in test [4], in test [5] and in test [6] was “inactive” each time.
As to `Cc1cccc([N+](=O)[O-])c1`, the Potency result in test [1], in test [2], in test [3], in test [4], in test [5] and in test [6] was “inactive” in each case. Besides, the Potency entry in test [7] was “inactive”.
`CCCCCCCCCCCC#N`: the Potency result in test [1], in test [2], in test [3], in test [4], in test [5] and in test [6] was “inactive” throughout. Besides, the Potency entry in test [7] is “inactive”.
Regarding `O=S(=O)(c1ccc(Cl)cc1)c1cc(Cl)c(Cl)cc1Cl`, the Potency result in test [1], in test [3], in test [4], in test [5], in test [6] and in test [7] was “inactive” in each case. Besides, in test [2], the Potency was 30.6 µM (active).
For the compound `[N-]=[N+]=[N-]`, the Potency result in test [1], in test [2], in test [3], in test [4], in test [5] and in test [6] was “inactive” in each case. The Potency in test [7] was 38.6 µM (active) and inactive.
For `CCc1cccc(C)c1N(C(=O)CCl)C(C)COC` (stereo unspecified), the Potency result in test [1], in test [3], in test [4], in test [5], in test [6] and in test [7] was “inactive” throughout. Moreover, the Potency in test [2] is 2.89 µM (active) and 3.06 µM (active).
As for `CON(C)C(=O)Nc1ccc(Cl)c(Cl)c1`, the Potency result in test [1], in test [3], in test [4], in test [5], in test [6] and in test [7] was “inactive” throughout. In addition, the Potency in test [2] was 61.4 µM (active) and 54.5 µM (active).
Turning to `CC(C)(Cl)Cl`, the Potency entry in test [1], in test [2], in test [3], in test [4], in test [5] and in test [6] was “inactive” in each case. The Potency entry in test [7] was “inactive”.
On to `[O-][Cl+2]([O-])O`, for which the Potency entry in test [1], in test [2], in test [3], in test [4], in test [5] and in test [6] was “inactive” in each case. For the same compound, the Potency entry in test [7] is “inactive”.
Consider `CCN(CC)CCO`, for which the Potency entry in test [1], in test [2], in test [3], in test [4], in test [5] and in test [6] was “inactive” each time. Also, in test [7], the Potency result is “inactive”.
With `CC1C=[C-]C=C1.[C-]#[O+].[C-]#[O+].[C-]#[O+].[Mn]`, the Potency result in test [1], in test [3], in test [4], in test [5], in test [6] and in test [7] was “inactive” each time. Also, in test [2], the Potency is 54.5 µM (active) and 19.2 µM (active).
Regarding `CN=C=S`, the Potency entry in test [1], in test [3], in test [4], in test [5], in test [6] and in test [7] was “inactive” in each case. Besides, in test [2], the Potency was 30.9 µM (active) and inactive.
Take `CC(C)C1(C)N=C(c2nc3ccccc3cc2C(=O)O)NC1=O` (stereo unspecified): the Potency result in test [1], in test [2], in test [3], in test [4], in test [5] and in test [6] was “inactive” each time. In addition, the Potency result in test [7] is “inactive”.
For the compound `COC(=O)NS(=O)(=O)c1ccc(N)cc1`, the Potency entry in test [1], in test [2], in test [3], in test [4], in test [5] and in test [6] was “inactive” in each case. The Potency result in test [7] was “inactive”.
`Cc1[nH]c(=O)n(C(C)(C)C)c(=O)c1Cl`: the Potency result in test [1], in test [2], in test [4], in test [5], in test [6] and in test [7] was “inactive” throughout.
Turning to `CN(C)CCO`, the Potency result in test [1], in test [2], in test [3], in test [4], in test [5] and in test [6] was “inactive” in each case. Further, in test [7], the Potency result is “inactive”.
As to `CCCCN(CCCC)SN(C)C(=O)Oc1cccc2c1OC(C)(C)C2`, in test [1], the Potency result was “inactive”. The Potency in test [2] was 62.1 µM (active) and inactive; in test [3] it was 809 nM (active) and 159 nM (active); in test [4], 57.3 nM (active) and 894 nM (active); in test [5] it was 36.2 nM (active) and 564 nM (active); in test [6], 573 nM (active) and 3.56 µM (active); in test [7], 28.7 µM (active) and 35.6 µM (active).
Turning to `CC(C#N)CCC#N` (stereo unspecified), the Potency result in test [1], in test [2], in test [3], in test [4], in test [6] and in test [7] was “inactive” in each case. Also, in test [5], the Potency is 35.2 µM (active) and inactive.
Take `COCCl`: the Potency in test [1] is 35.7 µM (active) and inactive; in test [2] it was 56.6 µM (active) and inactive. Besides, the Potency entry in test [3], in test [4], in test [5], in test [6] and in test [7] was “inactive” each time.
With `Cc1ccc(N)cc1Cl`, the Potency result in test [1], in test [2], in test [4], in test [5] and in test [6] was “inactive” each time.
`CC(C)(C)OOC(=O)c1ccccc1`: the Potency result in test [1], in test [2], in test [4], in test [5], in test [6] and in test [7] was “inactive” throughout.
With `c1cc2c3c(cccc3c1)CC2`, the Potency result in test [1], in test [2], in test [4], in test [5], in test [6] and in test [7] was “inactive” throughout. The Potency in test [3] is 36.5 µM (active) and inactive.
With `c1ccc(OP(Oc2ccccc2)Oc2ccccc2)cc1`, the Potency result in test [1], in test [2], in test [3], in test [4], in test [5] and in test [6] was “inactive” in each case. Moreover, the Potency entry in test [7] was “inactive”.
Turning to `Nc1ccc(Oc2ccc(N)cc2)cc1`, the Potency entry in test [1], in test [3], in test [4], in test [5] and in test [6] was “inactive” throughout. Besides, the Potency in test [2] was 62 µM (active); in test [7], 36.1 µM (active) and 31.7 µM (active).
`Nc1ccc(Cc2ccc(N)cc2)cc1`: the Potency entry in test [1], in test [3], in test [4], in test [5], in test [6] and in test [7] was “inactive” in each case. In test [2], the Potency is 60.1 µM (active) and inactive.
For `CCC12COCN1COC2`, the Potency result in test [1], in test [2], in test [4], in test [5], in test [6] and in test [7] was “inactive” in each case.
As to `c1ccc2c(c1)Oc1ccccc1O2`, the Potency result in test [1], in test [2], in test [3], in test [4], in test [5] and in test [6] was “inactive” each time. In addition, the Potency entry in test [7] was “inactive”.
